Only a selection was taken, and hits are over-represented in it overall.
Cycloheximide cs: counter-screen for Shiga toxin inhibitors: cycloheximide protein synthesis inhibition; cell reporter, cycloheximide protein synthesis inhibition counterscreen; max response, %; 12% of 300,000 active; AID 2314; in the data active means max response mostly above about 13%, no sharp cut-off; inactive means mostly below about 14%; further: read at 38.3 µM for the half of the compounds with a filed dose; 0% is about no effect
Shiga toxin inh: Shiga toxin inhibition | Vero cells, Shiga toxin protein synthesis inhibition reporter | inhibition, % at 38.7 µM | 9.2% of 290,000 active | AID 2315; in the data active means inhibition mostly above about 28%, no sharp cut-off; inactive means mostly below about 43%; further: 0% is about no effect
Sm TGR inh: inhibitors of Schistosoma mansoni thioredoxin glutathione reductase. 3% of 360,000 active. Q962Y6. AID 485364. purified TGR, DTNB reduction, TNB absorbance 405 nm. Potency, µM (titrated, usually from 114 µM), for the others: top-dose activity change, negative = inhibition, most hits filed as inhibitors; further: potency means the concentration at half of the fitted maximal effect; on the % scale 0 is the no-effect control and ±100 the full control effect; nearly all actives have a fitted effect of over 60% in size
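First, TGR (20 nM dispensed) and NADPH were mixed with compound. Second, a 15 min room-temperature incubation followed. Third, further NADPH and then DTNB were added to start the reaction. Finally, TNB absorbance was monitored kinetically.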
LmPK inh: inhibitors of Leishmania mexicana pyruvate kinase; 0.37% of 290,000 active; purified LmPK, Kinase-Glo ATP luminescence, 1 h; Potency, µM (top dose mostly 57.5 µM), without a hit: at the highest dose activity change, negative = inhibition, actives largely listed as inhibitors; Q27686; further: potency means the concentration at half of the fitted maximal effect; on the % scale 0 is the no-effect control and ±100 the full control effect
Target sequence (Q27686 whole entry, looked up): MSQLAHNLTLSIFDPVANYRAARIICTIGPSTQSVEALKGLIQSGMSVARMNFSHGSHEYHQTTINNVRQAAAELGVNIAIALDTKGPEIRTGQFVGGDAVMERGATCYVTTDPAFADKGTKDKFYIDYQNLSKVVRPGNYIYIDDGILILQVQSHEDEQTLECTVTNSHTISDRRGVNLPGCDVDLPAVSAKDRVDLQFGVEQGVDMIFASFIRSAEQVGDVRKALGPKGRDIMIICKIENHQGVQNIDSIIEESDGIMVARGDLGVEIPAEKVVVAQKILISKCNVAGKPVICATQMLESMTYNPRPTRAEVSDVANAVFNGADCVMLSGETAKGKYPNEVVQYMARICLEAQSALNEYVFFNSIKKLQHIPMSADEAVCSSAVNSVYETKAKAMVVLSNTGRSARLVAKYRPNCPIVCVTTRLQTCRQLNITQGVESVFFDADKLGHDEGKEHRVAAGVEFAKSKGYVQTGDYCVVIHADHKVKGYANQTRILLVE
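ATP generated from ADP (0.1 mM) and PEP (0.5 mM) by 0.1 nM LmPK over 1 h at room temperature (pH 7.2 imidazole buffer) was detected by coupled luciferase luminescence. Values were normalized to uninhibited and no-enzyme wells.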
FBPA Giardia inh: blocks Giardia fructose-bisphosphate aldolase activity; A8B2U2; purified Giardia FBPA; Potency, µM (highest dose often 59.6 µM), for inactives: top-dose activity, negative = inhibition, actives largely listed as inhibitors; 0.71% of 290,000 active; further: potency means the concentration at half of the fitted maximal effect; on the % scale 0 is the no-effect control and ±100 the full control effect; nearly all actives have a fitted effect of over 55% in size
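Giardia FBPA (40 nM reagent) was preincubated 10 min at RT with compound (up to 57.5 uM final), then substrate plus GAPDH/TPI/NAD/arsenate coupling system with diaphorase/resazurin was added; resorufin fluorescence (525/598 nm) was read after 20 min.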
TbPYK inhibitor: blocks Trypanosoma brucei pyruvate kinase | Q57TT1 | TbPYK enzyme, Kinase-Glo Plus ATP luminescence, 45 min | Potency, µM (top dose mostly 76.8 µM), for the others: at the top dose activity, negative = inhibition, usual class: inhibitors | 0.12% of 410,000 active | AID 624173; further: potency means the concentration at half of the fitted maximal effect; on the % scale 0 is the no-effect control and ±100 the full control effect; nearly all actives have a fitted effect of over 50% in size
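Quantitative HTS: titrated library compounds versus trypanosomal pyruvate kinase in TEA buffer (pH 7.2) containing KCl, MgCl2, BSA and Tween-20. Reactions were initiated with ADP, 130 uM final. Kinase-Glo Plus luminescence was read after 45 min at RT.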
* marks the source's active call; other numbers are inactive results; ? = inconclusive; / = not tested or not shown; + = active, no number; [ ] = dose if it differs, or a comment. Unless noted, the call rests on the fitted dose curve; in most records, active means well fitted curve in the direction sought with a large enough effect; inconclusive means small, poorly fitted or top-dose-only effect, or another doubt; inactive means no such curve, though single readings can be large; an effect the other way counts as inactive or inconclusive.

SMILES | Cycloheximide cs | Shiga toxin inh | Sm TGR inh | LmPK inh | FBPA Giardia inh | TbPYK inhibitor
CCOCc1cc(CN2CCCC(CNC(=O)c3ccco3)C2)ccc1OC (configuration not stated) | 0 | 14 | 1% | 2% | / | 1%
Cc1cccc(C)c1NC(=O)CCS(=O)(=O)c1ccc2c(c1)CC(C)N2C(=O)C1CC1 (configuration not stated) | / | / | -10% | / | / | -6%
COc1cc(OC)c(OC)cc1C=O | / | / | / | / | 1% | 8%
COc1ccc(OCCCC(=O)Nc2ccc3c(c2)OCCO3)cc1 | 11 | + | -4% | 3% | -7% | 4%
Cc1cc(C)n(C(=O)c2cc3c(s2)CCCC3)n1 | 19 | 89* | 0% | -6% | -1% | 2%
Cc1ccc(C(=O)c2coc3ccc(O)c(CN4CCN(C)CC4)c23)cc1 | 15* | 73* | 6% | -4% | 1% | -3%
Cn1c(=O)oc2cc(NC(=O)CCl)ccc21 | -1 | -4 | 10µM* | -3% | -9% | 2%
Cc1ccc(NC(=O)CCOc2ccccc2C)cc1F | 30* | 38 | 5% | 1% | -4% | 0%
N#CC(=C(\N)Sc1ccccc1N)/C(C#N)=C(/N)Sc1ccccc1N | / | / | / | / | -7% | /
O=C(c1ccc2nc(-c3ccccc3)c(-c3ccccc3)nc2c1)N1CCCCC1 | -2 | 5 | 9% | 3% | 6% | 1%
CC(C)c1ccc(NC(=S)N2CCN(C)CC2)cc1 | 37* | 37* | 0% | -2% | / | 13%
COc1ccc(Cc2nc3ccc(C(=O)N(C)C(C)c4ccon4)cc3o2)cc1 (configuration not stated) | 41* | 49* | 1% | -6% | / | 8%
Cc1occc1C(=O)N1CCCC(CO)(Cc2ccc(F)cc2F)C1 (configuration not stated) | -2 | -15 | -21% | -7% | / | -6%
COc1ccc(/C=C2/SC(=O)N(CCNC(=O)CC(NC(C)=O)c3ccccc3)C2=O)cc1 (configuration not stated) | 21* | 29 | -5% | -4% | 2% | -8%
CCCn1nc(C(=O)Oc2ccc3c(C)cc(=O)oc3c2)c2ccccc2c1=O | -2 | -11 | -25% | -12% | -7% | 4%
Cc1cnc(C(=O)OCC(=O)Nc2ccc(Br)c(C)c2)cn1 | / | / | 2% | / | / | -8%
CCOC(=O)c1cnc2c(-c3ccccc3)cnn2c1N | 30* | 90* | -25% | 0% | 0% | -2%
CCCN1CCC(=O)N([C@H](CSc2ccccc2)c2ccccc2)CC1 | 24* | 19 | 40µM* | 7% | 12% | 5%
O=C(CSc1nc2ccccc2o1)Nc1nccs1 | 28* | 31 | -9% | 5% | 6% | -1%
CCn1cnc2sc(-c3ccccc3)cc2c1=O | 29* | 112* | -2% | -11% | 3% | -11%
COc1ccc(-c2noc(CN(C)C(=O)c3ccoc3C)n2)cc1 | 24* | 25 | -9% | -2% | 2% | 2%
Cc1cc(-c2nnc(CCC(=O)NC(C)c3ccc(F)cc3)o2)no1 (configuration not stated) | 10 | 43 | 0% | 2% | 3% | 4%
C=CCn1c(C)cc(-c2csc(NCC)n2)c1C | 43* | 89* | -6% | -3% | ? | 2%
Brc1ccc(-c2nc(-c3ccncc3)no2)cc1 | 7 | 25 | 6% | 5% | 16% | -4%
CC(C)C(=O)N1CCCC1(C)C(=O)Nc1ccc(-n2cccc2)cc1 (configuration not stated) | / | / | / | / | / | -2%
SMILES | Cycloheximide cs | Shiga toxin inh | Sm TGR inh | LmPK inh | FBPA Giardia inh | TbPYK inhibitor
CCOCc1cc(CN2CCN(c3ccccc3OC)CC2)c(O)c2ncccc12 | / | / | ? | / | / | -3%
COc1cc2c(cc1NC(=S)NC(=O)/C=C/c1ccco1)oc1ccccc12 | 2 | -4 | -11% | 0% | -1% | -18%
CCCC(C)c1nnc(NC(=O)C2CCCO2)s1 (configuration not stated) | 40* | 35* | -16% | 0% | 1% | -10%
Cc1ccc(N2C(=O)[C@@H]3C(c4cccnc4)=NO[C@@H]3C2=O)c(C)c1 | 1 | -13 | ? | 3% | 4% | -3%
O=C(Nc1ccc(Br)cc1)C1Cc2ccccc2O/C1=N\O (configuration not stated) | 55* | 111* | 12% | -1% | -1% | 8%
COc1cccc(NC(=O)CN(C)C(=O)CSc2nc(C)cc(C)n2)c1 | / | / | 5% | / | / | -1%
COc1ccc(CNC(=O)Cc2cccs2)cc1 | 43* | 61* | -2% | -2% | 2% | 11%
CN(C(=O)/C=C/c1ccc2c(c1)OCO2)c1ccccc1 | 42* | 92* | 3% | -7% | 3% | -2%
Cc1[nH]c2ccccc2c1C(=O)CSC(=S)N1CCCCC1 | 95* | 85* | -4% | -2% | -20% | 4%
Cc1ccc(-c2cn3c(=O)cc(C)[nH]c3n2)cc1 | 26* | 49 | 0% | 0% | -4% | -14%
O=[N+]([O-])c1ccc(Cl)c([N+](=O)[O-])c1 | / | / | 2.2µM* | / | / | 1%
Cc1ccc(NS(=O)(=O)c2cnc(N)nc2)c(C)c1 | / | / | 0% | / | / | -5%
Cc1ccccc1NCCC(=O)Nc1ccc(F)cc1 | 16* | 38 | 7% | -1% | 0% | 3%
Cc1ccc(CCSCC(=O)O)cn1 | -2 | -2 | -3% | 6% | 2% | 0%
COc1ccc(/C=C2/SC(=S)N(CCCC(=O)Nc3ccc(O)cc3)C2=O)cc1OC | -4 | -20 | -6% | -1% | / | 3%
COc1ccccc1C(=O)Nc1nnc(SCc2cc(=O)n3ccc(C)cc3n2)s1 | / | / | 0% | / | / | 0%
COc1ccccc1CN1C(=O)C(C)ON=C1c1ccccc1F (configuration not stated) | / | / | / | / | / | -11%
O=C(NC(=S)Nc1ccc(S(=O)(=O)Nc2nccs2)cc1)c1ccc(Br)o1 | -12 | -4 | -27% | -6% | -20% | 1%
CN1CCN(C(=S)C(=O)Nc2ccc(Br)cc2)CC1 | -3 | 1 | / | 1% | 5µM* | ?
O=C(Cc1noc2ccccc12)Nc1ccccn1 | 54* | 88* | -12% | -9% | -2% | -2%
O=c1cc(CO)occ1O | / | / | / | / | -12% | 4%
O=C(N/N=C/c1ccc([N+](=O)[O-])cc1)c1ccc(NS(=O)(=O)c2cccs2)cc1 | / | / | -3% | / | / | -3%
CN(C)c1ncc2nc(-c3cccs3)c(=O)n(C)c2n1 | / | / | / | / | 6% | /
COCCNC(=S)N/N=C(\C)c1ccccc1O | 31* | 94* | -5% | -4% | 15% | -5%
CCc1ccc2oc(C(=O)Nc3nonc3CC)c(C)c2c1 | 59* | 53* | -1% | 10% | -1% | 0%

Screening results deposited in PubChem by National Center for Advancing Translational Sciences (NCATS).
